# Data published in paper PMC4552634, “A New Set of Chemical Starting Points with Plasmodium falciparum Transmission-Blocking Potential for Antimalarial Drug Discovery” (PLoS ONE, 2015).
# About 3,200 (25%) of roughly 13,000 compounds showed an effect of 50% or more. Some of the results follow.
# Test system: P. falciparum stage V gametocytes
# Design: BacTiter-Glo ATP luminescence viability of purified stage V gametocytes in 384-well plates, per cent inhibition versus DMSO
# Conditions: 48 h, 5 µM; inhibitor
row,Compound,% Inhibition
1,CCCCN(C)CC#Cc1ccc(-c2ccc3[nH]c(C)c(Br)c(=O)c3c2)cn1 [TCMDC-136285],11.41%
2,CC(C)COc1ccc(C(O)C(CN2CCCCC2)c2ccccc2)cc1 (centres unmarked) [TCMDC-124253],31.95%
3,COc1ccc(CN2CCCN(Cc3cccc(NC(=O)c4ccc5ccccc5c4)c3)CC2)cc1 [TCMDC-141853],-65.02%
4,COc1ccc(CN(C)CC(O)COc2ccc(NC(=O)c3cccc4c(=O)c5cccc(OC)c5[nH]c34)cc2)cc1OC (centres unmarked) [TCMDC-131851],12.51%
5,O=C(NC1CCN(Cc2ccccc2)CC1)c1cccc(-c2nc3ccc(Cl)cc3[nH]2)c1 [TCMDC-140425],27.77%
6,CC(C)(C)c1cc(CN2CCN(Cc3ccccc3)CC2)cc(C(C)(C)C)c1O [TCMDC-125537],-7.705%
7,COc1ccc(O)c(C(=O)c2cnc3c(c2)c(-c2ccc(F)cc2)c(C#N)c(=O)n3C)c1 [TCMDC-124509],-11.41%
8,Cc1cc(N2CCCN(C)CC2)nc(Nc2ccc(Cl)cc2)n1 [TCMDC-137009],14.59%
9,N#Cc1ccc2c(c1)CCN(CCC1CCC(NC(=O)Nc3ccncc3)CC1)C2 (stereo not drawn) [TCMDC-139300],-15.77%
10,CCOc1cc(C(=O)NC2CC(C)(C)NC(C)(C)C2)ccc1-c1cc2cc(Cl)c(Cl)cc2[nH]1 [TCMDC-139960],72.27%
11,Clc1ccc(-c2cc3c(NCc4ccncc4)nccc3s2)cc1 [TCMDC-135202],11.9%
12,OCCN1CCN(C(=S)NC2CCCCC2)CC1 [TCMDC-123848],-10.92%
13,CCC(C)c1ccc(Nc2nc(C)cc(N(CC)CCCN3CCCCC3)n2)cc1 (centres unmarked) [TCMDC-132456],-18.05%
14,COc1cc(C(=O)NC2CCN(Cc3ccccc3)CC2)ccc1-c1nc2cc(Cl)c(C)cc2[nH]1 [TCMDC-140028],-62.59%
15,CC(C)(C)c1cc(N=NC(=O)c2ccncc2)cc(C(C)(C)C)c1O [TCMDC-123490],-20.54%
16,CC1Cc2ccccc2N1CC(=O)Nc1cc(C(F)(F)F)ccc1-n1cncn1 (centres unmarked) [TCMDC-124870],-73.33%
17,CNC(=O)c1c(NC(=O)c2cccs2)sc2c1CCCC2 [TCMDC-125739],-2.665%
18,CNCCNCc1cccc(-c2ccc(-c3nc4ccccc4[nH]3)s2)c1 [TCMDC-132823],28.05%
19,CC(C)Cc1ccc(N2CCN(CCCCNC(=O)c3ccc(NC(=O)c4ccc(Cl)c(Cl)c4)cc3)CC2)cc1 [TCMDC-138251],-11.88%
20,COc1ccc(Cc2c(Cl)nc3nc(N)nc(N)c3c2C)c(OC)c1OC [TCMDC-137688],14.16%
21,COc1ccc(CNc2nccc3ccc(-c4ccc(N)nc4)cc23)cc1 [TCMDC-133418],62.64%

row,Compound,% Inhibition
1,COc1ccc(C(=O)CCc2ccc(O)cc2)cc1 [TCMDC-124290],-50.17%
2,CC(CN(C)C)C(=O)Nc1ccc(-c2cccc(-c3nc4ccc(C(F)(F)F)cc4[nH]3)c2)cc1 (centres unmarked) [TCMDC-137109],-30.4%
3,CCC(NC[C@@H](O)[C@H](Cc1ccccc1)NC(=O)c1cc(C2CCCC2)cc(N2CCCC2=O)c1)c1cccc(Cl)c1 (some centres unmarked) [TCMDC-135265],4.239%
4,O=C(O)c1ccc(-c2c[nH]c3ncc(-c4ccc(Cl)cc4)cc23)cc1 [TCMDC-135860],22.96%
5,COc1cc2nc(NCCc3ccccc3)nc(NCCCc3ccccc3)c2cc1OC [TCMDC-135301],108%
6,Cc1ccc(S(=O)(=O)N(C)c2ccccc2C(=O)Nc2ccccc2Oc2ccccc2)cc1 [TCMDC-125068],52.2%
7,O=C(Nc1ccc2c(c1)CCN2C1CCN(Cc2ccc(O)cc2)C1)c1ccco1 (centres unmarked) [TCMDC-135066],-16.31%
8,CC(C)N1CCC(N(Cc2ccc(-c3ccc(C(F)(F)F)cc3)cc2)C(=O)Cn2c(SCc3cccc(F)c3F)cc(=O)c3c2CCC3)CC1 [TCMDC-141320],98.3%
9,COc1ccc2ncc(Cl)c(CCN3CC[C@@H](CNCc4cc5c(cn4)OCS5)C3)c2n1 [TCMDC-135904],-4.396%
10,O=S(=O)(NC1=NCCC1)c1cccc(Nc2nc(C(F)(F)F)nc3ccccc23)c1 [TCMDC-124821],-4.384%
11,O=C(Cn1cnc2c(nnn2Cc2ccccc2F)c1=O)Nc1ccc2c(c1)OCCO2 [TCMDC-124462],-30.94%
12,CCCN(Cc1nnc(-c2ccco2)o1)C(=O)C1CCCN(C(=O)c2ccc(Cl)cc2)C1 (stereo not drawn) [TCMDC-125334],-4.25%
13,CC(Cc1ccc(OCc2ccc(CCN(C)C)cc2)cc1)NCCc1cccc(Cl)c1 (centres unmarked) [TCMDC-139644],101.3%
14,CCn1c(-c2nonc2N)nc2c(-c3cccc(NC(=O)Nc4ccc(C(F)(F)F)cc4)c3)ncc(OCCCN)c21 [TCMDC-136179],115.3%
15,COc1ccc(OC(C)CNC(=O)c2cc([N+](=O)[O-])ccc2-c2ccc(OC)cc2)cc1 (centres unmarked) [TCMDC-132303],16.94%
16,CCN(CC)CC(O)CNc1c2ccc([N+](=O)[O-])cc2nc2cc(OC)c(OC)cc12.Cl (centres unmarked) [TCMDC-138079],90.61%
17,Cc1cc(C(=O)Nc2ccc3c(c2)CCN3C2CCN(Cc3cccc(F)c3F)C2)no1 (stereo not drawn) [TCMDC-135079],-28.63%
18,COc1ccc2nc(-c3ccccc3)cc(NN=Cc3ccncc3)c2c1 [TCMDC-142041],-9.454%
19,O=C(/C=C/c1ccccc1O)N1CCC(CCN2CCC(c3c[nH]c4ccccc34)CC2)CC1 [TCMDC-139712],101.8%
20,Cc1cc(-c2ccc3c(c2)CCN(CCC2CCC(NC(=O)/C=C/c4ccccc4F)CC2)CC3)on1 (centres unmarked) [TCMDC-139974],-78.86%
